For 40 molecules, Potency results are on record in PubChem BioAssay (Tox21).

Calls of active or inactive are those of the source. Entries that show only a call come without a potency. Calls follow the shape of the dose curve; as a rule, active = well fitted curve in the direction sought with a large enough effect in the repeat runs; inconclusive = weak or mixed curves; inactive = flat fitted curve, though single readings scatter.
Potency is read from the fitted curve at half-maximal effect; tags tell the direction and shape of the fitted curve or compound fluorescence and quenching.

The experiment can be described thus: qHTS assay to test for compound auto fluorescence at 535 nm (green) in HEK293 cell free culture (AID 720682). As to conditions: cell-free medium, green autofluorescence 485/535 nm; series mostly up to 91.3 µM. The text has this:
U.S. Tox21 Program National Center for Advancing Translational Sciences [NCATS] NIH Chemical Genomics Center [NCGC] U.S. Environmental Protection Agency [EPA] National Institutes of Environmental Health Sciences [NIEHS] National Toxicology Program [NTP] U.S. Food and Drug Administration [FDA] Tox21 Assay Overview: Compound auto fluorescence often interferes with screening of the compound library against various biological targets and signaling pathways. Some of these compounds may have fluorophoric properties. Such properties may interfere with the assay outputs resulting in false positives and/or negatives. To decrease such complications and ensure the compound activities are relevant in terms of biological response, the Tox21 10K compound library was screened for auto fluorescence. From the fluorophores used as reporter signals in our screening assays, the auto fluorescence equivalencies of compounds against three fluorophores have been evaluated: Triamterene, Fluorescein and Rose Bengal sodium for blue, green and red fluorescence, respectively. The fluorescence intensities were measured using Excitation/Emission wavelengths at 405/460nm, 485/535nm and 540/590nm for blue, green and red labels, respectively. This assay includes the green fluorescence data.
Tox21 Assay Protocol Summary: 5 uL of culture medium (DMEM containing 10% FBS) per well was dispensed into black wall/clear bottom 1536-well plates using a Multidrop Combi Dispenser (ThermoFisher Scientific, Waltham, MA). After 23 nL compound or DMSO vehicle was transferred into assay plate by a pintool work station (Kalypsys, San Diego, CA), fluorescence intensities in the assay plates were measured by an Envision (PerkinElmer, Shelton, CT) plate reader using three labels for measuring blue, green and red fluorescence at […] 460, 535 and 590nm respectively.
In general terms: In qHTS, concentration-response curves come from the screen itself.
Take `C[Si](C)(C)O[Si](C)(C)C`: the Potency entry was “inactive”. For `O=C1c2cccc(O)c2C(=O)c2c(O)cccc21`, the Potency entry is “inactive”.

As for `O=S(=O)(O)c1ccc(O)cc1`, the Potency entry was “inactive”.

Consider `Oc1ccc(O)cc1`, for which the Potency result was “inactive”. Regarding `O=Cc1ccccc1O`, the Potency entry was “inactive”. Next, `CCCc1c(OCCCCc2nn[nH]n2)ccc(C(C)=O)c1O`: “inactive”; `COc1ccc(C(=O)CC(=O)c2ccc(C(C)(C)C)cc2)cc1`: “inactive”; `O=c1oc(=O)c2cc3c(=O)oc(=O)c3cc12`: “inactive”. Next, `Nc1ncnc2nc[nH]c12`: “inactive”; `CCCCc1oc2ccccc2c1C(=O)c1cc(I)c(OCCN(CC)CC)c(I)c1`: “inactive”; `Cc1ncc[nH]1`: “inactive”. Next, `CN1C(C(=O)Nc2ccccn2)=C(O)c2ccccc2S1(=O)=O`: “inactive”; `Cc1ccc2c(n1)Oc1ccc(C(C)C(=O)OCC(=O)N(C)C)cc1C2` (stereo not given): “inactive”; `c1cc(-c2ccncc2)ccn1`: “inactive”. In the case of `CC(=O)c1ccccn1`, the Potency result was “inactive”. For the molecule `Brc1cc(Oc2cc(Br)c(Br)c(Br)c2Br)c(Br)c(Br)c1Br`, the Potency entry was “inactive”. Next, `c1ccc2c(c1)Oc1ccccc1S2`: “inactive”; `CC(C)=CCC/C(C)=C\CO`: “inactive”.

On to `CCCCC(CC)COP(=O)(OCC(CC)CCCC)OCC(CC)CCCC` (stereo not given), for which the Potency result is “inactive”. Next, `CCCCC(CC)COC(=O)c1ccc(N(C)C)cc1` (stereo not given): “inactive”; `CC1=CC2C3CC(C=C3C)C2C1` (stereo not given): “inactive”. Next, `CCOCCOCCO`: “inactive”; `COC(=O)c1ccccc1`: “inactive”. Next, `CC(=O)C1(C)CC2=C(CCCC2(C)C)CC1C` (stereo not given): “inactive”; `C#C[C@]1(O)CC[C@H]2[C@@H]3CCc4cc(OC)ccc4[C@H]3CC[C@@]21C`: “inactive”. Turning to `Cc1c(OCC(F)(F)F)ccnc1CS(=O)c1nc2ccccc2[nH]1` (stereo not given), the Potency entry was “inactive”. Next, `COC(=O)Nc1nc2ccc(S(=O)c3ccccc3)cc2[nH]1` (stereo not given): “inactive”; `CC(C)Oc1ccc2c(=O)c(-c3ccccc3)coc2c1`: “inactive”.

For the molecule `CCOC(=O)C(C#N)=C(c1ccccc1)c1ccccc1`, the Potency result is “inactive”. For `COc1cc([C@@H]2c3cc4c(cc3[C@H](O)[C@H]3COC(=O)[C@H]23)OCO4)cc(OC)c1OC`, the Potency result was “inactive”.

`COC(=O)C1=C(C)NC(C)=C(C(=O)OCCN(C)Cc2ccccc2)C1c1cccc([N+](=O)[O-])c1` (stereo not given): the Potency result is “inactive”. Next, `O=C(O)c1ccccc1Nc1cccc(C(F)(F)F)c1`: “inactive”; `CC(C)OC(=O)C(C)(C)Oc1ccc(C(=O)c2ccc(Cl)cc2)cc1`: “inactive”; `NC=O`: “inactive”. Next, `Cc1cc2nc3c(=O)[nH]c(=O)nc-3n(C[C@H](O)[C@H](O)[C@H](O)CO)c2cc1C`: 31.6 µM [fluorescent] (active) [middle of 4 runs]. Next, `Cc1ccc(C(=O)c2cc(O)c(O)c([N+](=O)[O-])c2)cc1`: “inactive”. `COc1cccc2c1C(=O)c1c(O)c3c(c(O)c1C2=O)C[C@@](O)(C(=O)CO)C[C@@H]3O[C@H]1C[C@H](N)[C@H](O)[C@H](C)O1`: the Potency entry is “inactive”. For `C=C(C)C1CC=C(C)CC1` (stereo not given), the Potency entry is “inactive”. `O=P(O)(O)O`: the Potency entry was “inactive”. Turning to `O=C(/C=C/c1ccccc1)OCc1ccccc1`, the Potency result was “inactive”.
